Consider 57 compounds from PubChem BioAssay AID485344 (National Center for Advancing Translational Sciences (NCATS), 2010).

Screen size: about 340,000 compounds; about 6,900 (2%) were called active. The full list was thinned out, with actives kept by preference. A number with no mark means an inactive call. No stated cut-off is given here; in the data, active means inhibition above about 30%; inactive means below that, where a call was filed.

D(2) dopamine receptor (Homo sapiens), sequence (P14416 whole entry, looked up): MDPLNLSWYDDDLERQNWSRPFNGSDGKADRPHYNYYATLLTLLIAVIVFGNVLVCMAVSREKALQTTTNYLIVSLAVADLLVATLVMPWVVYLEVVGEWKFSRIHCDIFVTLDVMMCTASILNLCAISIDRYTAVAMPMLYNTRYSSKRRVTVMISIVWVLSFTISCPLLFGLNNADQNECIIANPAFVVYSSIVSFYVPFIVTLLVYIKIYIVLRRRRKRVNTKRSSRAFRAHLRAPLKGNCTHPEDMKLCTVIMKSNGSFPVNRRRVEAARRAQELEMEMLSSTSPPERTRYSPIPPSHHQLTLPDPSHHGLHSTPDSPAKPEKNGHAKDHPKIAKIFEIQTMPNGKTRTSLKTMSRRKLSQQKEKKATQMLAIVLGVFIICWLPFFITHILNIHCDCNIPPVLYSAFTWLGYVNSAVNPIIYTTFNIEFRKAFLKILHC

In the assay the target is D(2) dopamine receptor (Homo sapiens) (UniProt P14416). In words: HTS Assay for Allosteric Antagonists of the Human D2 Dopamine Receptor: Primary Screen for Antagonists. Further: 0% is about no effect. The following applies: HEK293 TREx D2 cells, calcium flux, dopamine EC80; at 10 µM; active compounds read high. The method in brief:
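Cells plated overnight at 30 C with tetracycline; no-wash calcium dye, 30–90 min RT; 10 s baseline; compound pinned; 180 s read; EC80 dopamine added; another 180 s read.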
A general note: A change in cytosolic calcium serves as a functional read-out for many receptors and channels.
In the case of `O=C(COc1ccccc1F)NC1CC1`, the inhibition (usually the drop in the measured response relative to a control, in per cent) is -13.9%.
In the case of `Cc1ccc(NC(=S)N(Cc2ccco2)C(C)c2cccs2)cc1` (configuration not stated) it was -6.52%.
In the case of `CC(C)n1ncc2c(C(=O)NCc3ccccc3CN(C)C)cc(C3CC3)nc21` it was 79.9% (active).
In the case of `CC(C)CCN1CCN(Cc2cn[nH]c2C2CCCCC2)CC1CCO` (configuration not stated), the inhibition is 56.2% (active).
In the case of `CCN1CCCC1Cn1cnc2c([nH]c3cc(OC)ccc32)c1=O` (configuration not stated) it was 24.3%; in that of `Cc1c(CN2CCCC(C(=O)c3cccc(Cl)c3)C2)c(=O)n(-c2ccccc2)n1C` (configuration not stated), -0.0762%; in that of `CCOC(=O)CN1C(=O)C(=O)c2cc(C)ccc21`, 37% (active).
To `O=S(=O)(Nc1ccc(-n2cnnn2)cc1)c1ccc(Cl)cc1` belongs -3.4%.
For the compound `O=C(C1CC(=O)N(c2ccc(Br)cc2)C1)N1CCCC1` (configuration not stated), the inhibition is -3.05%.
As to `CCN(CC(=O)Nc1cc(Cl)ccc1C)C(=O)CSCc1ccc(C)cc1`, the inhibition is -3.18%.
To `CS(=O)(=O)c1ccc2nc(NC(=O)C3CCCCC3)sc2c1` belongs 30.6% (active).
To `COc1ccc(S(=O)(=O)N2CCN(CC(=O)N3c4ccccc4CC3C)CC2)cc1OC` (configuration not stated) belongs -15.7%; to `COc1cccc(C(=O)OCC(=O)c2[nH]c(C)c(C(C)=O)c2C)c1`, 8.22%.
To `CC(=O)c1c(C)[nH]c(C(=O)COc2ccc3c(C)cc(=O)oc3c2)c1C` belongs 1.65%; to `Cc1ccc(C)c(NC(=O)CN(C)C(=O)c2ccc3ncsc3c2)c1`, 17.4%.
On to `CN1C(C(=O)NCc2ccco2)CC2Cn3c(nc4ccccc43)C21` (configuration not stated), for which the inhibition was 12.7%.
To `C/C=C/c1ccc(OCCCCN2CCC(C)CC2)c(OC)c1` belongs 45.6% (active); to `CC(=O)c1ccc(S(=O)(=O)Nc2ccc(-c3ccc4nncn4n3)cc2)cc1`, 12.5%.
To `COc1ccc([C@@H]2[C@@H]3C(=O)N(C(C)(C)C)C(=O)[C@@H]3[C@]3(Cc4ccccc4)C(=O)N(c4cccc(Br)c4)C(=O)N23)cc1` belongs -3.44%.
To `CC(=O)Nc1cccc(C(=O)OCC(=O)Nc2nnc(-c3ccccc3)o2)c1` belongs -0.603%.
Consider `COc1cc(F)c(C2=CC(=O)CC(C)(C)C2)cc1F`, for which the inhibition is -9.82%.
In the case of `CCc1ccc(Nc2n[n+](-c3ccccc3)c(-c3cccc(Cl)c3Cl)s2)cc1` it was 6.13%.
To `COc1ccccc1CNC(=O)CCCNS(=O)(=O)c1cccc2nsnc12` belongs 42.4% (active); to `OC(COc1ccc(Br)cc1)CN1CCCC1` (configuration not stated), 15.6%.
In the case of `COCCNc1nc(N)c([N+](=O)[O-])c(N2CCCCCC2)n1` it was -9.71%.
For the compound `CCOc1ccc(S(=O)(=O)N2CCC(C(=O)NCC(=O)Nc3cccc(Cl)c3C)CC2)cc1`, the inhibition is 0.735%.
To `Cn1c(SCC(=O)c2cccs2)nnc1-c1ccco1` belongs -10.8%.
To `COC(=O)c1ccc(Cc2ccccc2)o1` belongs -18.3%; to `CC(=O)C1=C(C)NC2=C(C(=O)CC(C)(C)C2)C1C` (configuration not stated), 34% (active).
In the case of `COc1ccc(CCNC(=O)c2cnc(Cl)c(Cl)c2)cc1` it was 2.2%.
For the compound `O=C(NC1CCCCC1)c1cc(C2CC2)on1`, the inhibition is -9.03%.
In the case of `O=C(NCCCN1CCN(c2ccc(F)cc2)CC1)Nc1ccc([N+](=O)[O-])cc1`, the inhibition was 45.2% (active).
In the case of `Cc1ccc(C)c(S(=O)(=O)Nc2cccc(-n3cnnn3)c2)c1` it was 4.04%; in that of `COc1ccc(CC(=O)Nc2c3c(nn2-c2cccc(Cl)c2)CS(=O)C3)cc1` (configuration not stated), -9.37%; in that of `Cc1c(C)c2c(OCC(=O)N[C@@H](C(=O)O)c3ccccc3)cc3c(c2oc1=O)CCC(C)(C)O3`, 30.5% (active).
To `CCN(CC)C(CNC(=O)CSc1nnnn1-c1cccc(F)c1)c1ccco1` (configuration not stated) belongs -7.6%; to `COc1cccc(N2CCN(CC(=O)Nc3ccnn3C3CCCC3)CC2)c1`, 19.5%.
Consider `Cc1ccc2oc(=O)c3cnn(CC(=O)N(Cc4ccco4)C4CCCCC4)c3c2c1`, for which the inhibition is 32.4% (active).
To `N[C@@H](Cc1ccccc1)C(=O)N1CCOCC1` belongs -3.78%.
In the case of `CCc1ccc(-c2nn(-c3ccccc3C)cc2C(=O)N2CCN(C3CCS(=O)(=O)C3)CC2)cc1` (configuration not stated) it was 3.49%; in that of `Cc1cccc(C(=O)NCc2nnc(SC(C)C(=O)Nc3nnc(C)s3)n2C)c1` (configuration not stated), 8.11%.
In the case of `CCN(C(=O)CSc1ncnc2sccc12)c1c(N)n(Cc2ccccc2)c(=O)[nH]c1=O` it was -15.3%; in that of `COc1ccc([C@H]2CC(=O)C=C(/C=C/c3ccccc3)C2)cc1`, 11.1%; in that of `CC1CN(CCOc2ccccc2[N+](=O)[O-])CC(C)O1` (configuration not stated), 1.8%.
Consider `CC(=O)c1cnc(-c2ccccc2)s1`, for which the inhibition is -11.4%.
To `CC(=O)C[C@@H](O)CC(=O)[C@H]1OC(=O)CCCCCCc2ccccc21` belongs 3.89%.
In the case of `CCOc1ccc(C(C(=O)NC2CCCC2)N(C(=O)c2snc(C(N)=O)c2N)C2CCCC2)cc1` (configuration not stated), the inhibition was -2.16%.
`CCCCCCOc1ccc(OC(=O)c2cccnc2)cc1`: the inhibition is 3.26%.
To `OCC1(CCOc2ccccc2)CCN(Cc2cn[nH]c2-c2ccccc2)CC1` belongs -12.6%; to `CC(=O)c1cccc(NC(=O)c2cc(C)nn2-c2ccccc2)c1`, -7.81%.
To `CC1(C)CC(=O)C=C(c2ccc(Cl)c(C(F)(F)F)c2)C1` belongs 4.19%.
To `COc1cccc(OC)c1OCCN1CCN(C(=O)c2ccco2)CC1` belongs 63.6% (active).
As to `O=C(Nc1ccccc1C(=O)Nc1ccncc1)c1ccc([N+](=O)[O-])cc1`, the inhibition was -16%.
To `Cn1c(=O)[nH]c(=O)c2c1nc(CN(Cc1ccccc1)Cc1ccccc1)n2CCN1CCOCC1` belongs 10.3%; to `O=S(=O)(c1cccs1)N1CCN(CCOc2ccccc2)CC1`, -9.4%; to `CCCCCOC(=O)NCCOC(=O)Nc1ccc(C(=O)OCC)cc1`, 33% (active).
To `O=c1ccc2c(-c3ccccc3S(=O)(=O)O)c3ccc(O)c(O)c3oc-2c1O` belongs 13.3%.
